The nature of assay [1]: Validation qHTS assay for inhibitors of Activation Induced Cytidine Deaminase (AID): UDG Counterscreen signal (AID 1347427). The method in brief: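 Counterscreen read of UDG activity (2 U/mL, 4/3x) in the FRET deamination format with AID (1 uM, 4/3x), DJC20/DJC23 substrates (250 nM, 4x), 4 h at room temperature. NaOH stop, fluorescence at 560 ex/665 em.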
On the technique in general: Quantitative high-throughput screening tests each substance at several concentrations.

The target of assay [2] is Single-stranded DNA cytosine deaminase (Homo sapiens) (UniProt Q9GZX7). Put plainly: Validation qHTS assay for inhibitors of Activation Induced Cytidine Deaminase (AID): AID signal (AID 1347429). Also: potency is read from the fitted curve at half-maximal effect. Put shortly: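 AID and UDG were combined and compounds added at final up to 114 uM, then DJC20/DJC23 FRET substrate was added for 4 hr at room temperature. NaOH was then added for 30 min before fluorescence was read at 540/590 nm.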
Single-stranded DNA cytosine deaminase (Homo sapiens), sequence (Q9GZX7 whole entry, looked up): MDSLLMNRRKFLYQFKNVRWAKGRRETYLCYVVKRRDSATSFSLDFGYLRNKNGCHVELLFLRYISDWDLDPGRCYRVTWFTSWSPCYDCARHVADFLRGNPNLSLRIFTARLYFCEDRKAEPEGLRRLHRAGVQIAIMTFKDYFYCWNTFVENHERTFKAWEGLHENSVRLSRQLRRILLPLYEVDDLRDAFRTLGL

Assay [3] can be described thus: Primary qHTS for inhibitors of La Crosse Virus (LACV) - induced cell death in SH-SY5Y cells (AID 1508616). Also: potency is read from the fitted curve at half-maximal effect. The method in brief:
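Luminescent ATP readout (ATPLite 1step, 5 min room temperature) measured rescue from LACV-induced death after 6 days of infection at 0.01 MOI; normalized to infected DMSO wells and uninfected DMSO wells.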

Assay [4] has as its target Protein phosphatase 1D (Homo sapiens) (UniProt O15297). Put plainly: RapidFire Mass Spectrometry qHTS Assay for Modulators of WT P53-Induced Phosphatase 1 (WIP1) (AID 1347424).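 Also: amount of dephosphorylated VEPPL-S-QETFS peptide product formed by WIP1; series mostly up to about 63 µM.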 The method in brief:
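10 nM WIP1 + cpd, 1 h RT; + 2 uM VEPPL-pS-QETFS, 5 min RT; stop 0.5% formic acid; labelled product standard 1 uM; RapidFire MS. Buffer 50 mM Tris pH 7.5, 30 mM MgCl2, 1 mM TCEP.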

Assay [5] has the same target. Description: Rhodamine-PBP qHTS Assay for Modulators of WT P53-Induced Phosphatase 1 (WIP1) (AID 1347425). The method in brief: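 WIP1 (5 nM final) was preincubated with compound for 1 hour at room temperature. It then dephosphorylated 10 uM VEPPL-pS-QETFS peptide in Tris-HCl pH 7.5 with 30 mM MgCl2. Released Pi was detected by 10 uM Rh-PBP fluorescence (ex 525/em 598 nm) read at 1-min intervals for 11 min, as delta f1 - f0.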

Assay [6] is described as follows: qHTS to identify inhibitors of the type 1 interferon - major histocompatibility complex class I in skeletal muscle: primary screen against the NCATS Mechanism Interrogation Plate v5.0 (MIPE) Libary (AID 1347411). Also: nearly all actives have a fitted effect of over 65% in size. The method in brief:
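Immortalized human C25cl48 myoblasts with HiBit knocked into endogenous HLA-B*08:01 were stimulated with 4.0 ng/ml IFN-beta and exposed to compounds (11-point 1:3 titration, top 46 uM final) for 24 hrs at 37 C; HiBiT lytic luminescence measured.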

Consider 41 compounds from PubChem BioAssay (NCATS).

Records with an inconclusive call do not appear. A call without a number means that no potency is given here. Active and inactive are the calls of the source. Calls follow the shape of the dose curve; as a rule, active = well fitted curve in the direction sought with a large enough effect; inconclusive = small, poorly fitted or top-dose-only effect, or another doubt; inactive = no such curve, though single readings can be large; an effect the other way counts as inactive or inconclusive.

Protein phosphatase 1D (Homo sapiens), sequence (O15297 whole entry, looked up): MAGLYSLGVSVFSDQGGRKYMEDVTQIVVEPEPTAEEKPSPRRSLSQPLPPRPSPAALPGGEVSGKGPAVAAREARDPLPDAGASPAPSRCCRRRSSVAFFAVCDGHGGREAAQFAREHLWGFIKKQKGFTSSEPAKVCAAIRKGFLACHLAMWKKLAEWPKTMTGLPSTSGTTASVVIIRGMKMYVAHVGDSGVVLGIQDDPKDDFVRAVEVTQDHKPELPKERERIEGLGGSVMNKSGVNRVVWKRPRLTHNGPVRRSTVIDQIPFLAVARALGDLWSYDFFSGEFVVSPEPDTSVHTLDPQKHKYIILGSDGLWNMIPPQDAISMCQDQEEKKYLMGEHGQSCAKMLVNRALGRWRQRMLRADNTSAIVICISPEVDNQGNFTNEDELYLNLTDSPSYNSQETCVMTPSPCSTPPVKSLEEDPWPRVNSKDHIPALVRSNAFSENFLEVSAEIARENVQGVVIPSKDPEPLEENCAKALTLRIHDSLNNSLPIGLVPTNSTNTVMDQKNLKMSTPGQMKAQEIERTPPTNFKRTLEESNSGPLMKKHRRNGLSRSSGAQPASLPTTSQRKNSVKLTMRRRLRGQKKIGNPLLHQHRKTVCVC

Turning to `CCCCCCCCCCCCCCCC(=O)NCC(COP(=O)([O-])OCC[N+](C)(C)C)OCC` (centres undefined), the Potency entry in assay [1], in assay [2] and in assay [3] was “inactive” in each case.
On to `O=c1[nH]c2ccccc2n1CCCN1CCN(C(c2ccccc2)c2ccccc2)CC1`, for which the Potency entry in assay [4] and in assay [3] was “inactive” in each case. Besides, the result in assay [5] was inactive.
For the compound `CCCCCCCCCCCCCCCCCC(=O)OC(CC(=O)O)C[N+](C)(C)C` (centres undefined), the Potency entry in assay [1], in assay [2] and in assay [3] was “inactive” in each case.
Take `N#C/C(=C\c1ccc(O)c(O)c1)C(=O)NCCCc1ccccc1`: the Potency entry in assay [1] and in assay [2] was “inactive” throughout.
`CCCSc1ccc2nc(NC(=O)OC)[nH]c2c1`: the Potency entry in assay [4] is “inactive”. Also, the call in assay [5] was inactive.
`Ic1ccc(N2CCN(Cc3c[nH]c4ncccc34)CC2)cc1`: the Potency entry in assay [1], in assay [2] and in assay [3] was “inactive” each time.
Take `CN(C)c1ccc(N=NS(=O)(=O)O)cc1`: the Potency result in assay [4] and in assay [3] was “inactive” throughout. In addition, in assay [5], the compound was called inactive.
Take `CC1(C)[C@@H](O)CC[C@]2(C)[C@H]3C(=O)C=C4[C@@H]5C[C@@](C)(C(=O)O)CC[C@]5(C)CC[C@@]4(C)[C@]3(C)CC[C@@H]12`: the Potency entry in assay [6] is “inactive”.
On to `CCCCCCCCCCCCCCCCCCNC(=O)OCC(COP(=O)([O-])OCC[n+]1ccsc1)OC` (centres undefined), for which the Potency result in assay [1], in assay [2] and in assay [3] was “inactive” each time.
Consider `CC(C)ON([C@@H](C(=O)NO)C(C)C)S(=O)(=O)c1ccc(-c2ccccc2)cc1`, for which the Potency entry in assay [1] and in assay [2] was “inactive” throughout.
Consider `COC(=O)C1=C(C)NC(C)=C(C(=O)OCC(C)=O)C1c1ccccc1[N+](=O)[O-]` (centres undefined), for which the Potency entry in assay [4] and in assay [3] was “inactive” each time. Besides, the call in assay [5] was inactive.
On to `CCCCC1C(=O)N(c2ccccc2)N(c2ccc(O)cc2)C1=O` (centres undefined), for which the Potency result in assay [4] and in assay [3] was “inactive” throughout.
With `O=C1O/C(=C/Br)CCC1c1cccc2ccccc12` (centres undefined), the Potency result in assay [1] and in assay [2] was “inactive” each time.
`CC[C@H]1OC(=O)[C@H](C)[C@@H](O[C@H]2C[C@@](C)(OC)[C@@H](O)[C@H](C)O2)[C@H](C)[C@@H](O[C@@H]2O[C@H](C)C[C@H](N(C)C)[C@H]2O)[C@](C)(O)C[C@@H](C)C(=O)[C@H](C)[C@@H](O)[C@]1(C)O`: the Potency result in assay [6] is “inactive”.
Regarding `[O-][n+]1ccccc1SSc1cccc[n+]1[O-]`, the Potency result in assay [4] was “inactive”. Further, the outcome in assay [5] was inactive.
With `Cc1c(Nc2ncccc2C(=O)O)cccc1C(F)(F)F`, the Potency result in assay [4] and in assay [3] was “inactive” in each case. For the same compound, the compound was classed as inactive in assay [5].
Take `Cc1[nH]cnc1CN1CCc2c(c3ccccc3n2C)C1=O`: the Potency result in assay [4] and in assay [3] was “inactive” each time. Also, the outcome in assay [5] was inactive.
Regarding `NCCNC(=O)c1ncsc1-c1cccc(F)c1`, the Potency result in assay [1], in assay [2] and in assay [3] was “inactive” in each case.
Take `COC(=O)Nc1nc2ccc(C(=O)C3CC3)cc2[nH]1`: the Potency entry in assay [4] was “inactive”. The compound was called inactive in assay [5].
For the compound `O=C(O)CC1CC(c2ccccc2)=NO1` (centres undefined), the Potency result in assay [1], in assay [2] and in assay [3] was “inactive” each time.
As for `COc1cc(OC)c(/C=C2/C(=O)Nc3ccccc32)c(OC)c1`, the Potency entry in assay [1] and in assay [2] was “inactive” throughout. The Potency in assay [3] is 0.891 µM (active).
For the compound `C[N+](C)(C)CC(=O)[O-]`, the Potency result in assay [1], in assay [2] and in assay [3] was “inactive” each time.
For `CSc1ccccc1N1CCN(CCCCCC(=O)NC2CCCc3ccccc32)CC1` (centres undefined), the Potency entry in assay [1], in assay [2] and in assay [3] was “inactive” in each case.
In the case of `N#C/C(=C\c1ccc(O)c(O)c1)C(=O)NCc1ccccc1`, the Potency result in assay [6], in assay [1] and in assay [2] was “inactive” in each case.
Consider `C[C@@H](NC(=O)/C(C#N)=C/c1ccc(O)c(O)c1)c1ccccc1`, for which the Potency entry in assay [1], in assay [2] and in assay [3] was “inactive” each time.
As to `CCCn1c(=O)c2[nH]c(-c3ccc(OCC(=O)NCCN)cc3)nc2n(CCC)c1=O`, the Potency entry in assay [1], in assay [2] and in assay [3] was “inactive” each time.
With `S=c1[nH]c2ccccc2s1`, the Potency entry in assay [4] and in assay [3] was “inactive” throughout. For the same compound, the compound was called inactive in assay [5].
Regarding `CN(C)CCCO[C@@H]1[C@H]2OC(C)(C)O[C@H]2O[C@@H]1[C@H](O)CO`, the Potency result in assay [1], in assay [2] and in assay [3] was “inactive” throughout.
Consider `CCNC(=O)[C@H]1O[C@@H](n2cnc3c(N)nc(NCCc4ccc(CCC(=O)O)cc4)nc32)[C@H](O)[C@@H]1O`, for which the Potency result in assay [6] and in assay [2] was “inactive” throughout.
`CCCCC/C=C\CC(O)/C=C/c1cccc(CC(O)CCCCO)n1` (centres undefined): the Potency result in assay [1], in assay [2] and in assay [3] was “inactive” in each case.
Turning to `CCCCCCCCCCCCCCCCCC(=O)NCC(COP(=O)([O-])OCC[N+](C)(C)C)OCC` (centres undefined), the Potency result in assay [1] was “inactive”.
With `O=c1cc(-c2ccccc2)oc2ccccc12`, the Potency result in assay [4] and in assay [3] was “inactive” each time. Further, the call in assay [5] was inactive.
With `C[N+](C)(CCCCCC[N+](C)(C)CCCN1C(=O)c2cccc3cccc(c23)C1=O)CCCN1C(=O)c2cccc3cccc(c23)C1=O`, the Potency entry in assay [1] and in assay [3] was “inactive” throughout. In assay [2], the Potency is 1.41 µM (active).
Take `COC(=O)C1=C(C)NC(C)=C(C(=O)OCC(C)C)C1c1ccccc1[N+](=O)[O-]` (centres undefined): the Potency result in assay [4] and in assay [3] was “inactive” each time. Further, the result in assay [5] was inactive.
In the case of `CC(C)(C)c1ccc(S(=O)(=O)/C=C/C#N)cc1`, the Potency entry in assay [1] and in assay [2] was “inactive” each time.
Consider `O=C(O)[C@@H]1C[C@H](C(=O)O)N1`, for which the Potency result in assay [1], in assay [2] and in assay [3] was “inactive” throughout.
Consider `CN(C)c1nc2c(Br)c(Br)c(Br)c(Br)c2[nH]1`, for which the Potency result in assay [2] and in assay [3] was “inactive” in each case.
As for `O=C(O)[C@@H]1C[C@@H](C(=O)O)N1`, the Potency result in assay [1], in assay [2] and in assay [3] was “inactive” throughout.
Turning to `Cc1cc2c(cc1Cl)N(C(=O)Nc1ccc(Oc3cccnc3C)nc1)CC2`, the Potency result in assay [1] and in assay [3] was “inactive” in each case.
Take `CCc1c(C(=O)NCCc2ccc(N3CCCCC3)cc2)[nH]c2ccc(Cl)cc12`: the Potency entry in assay [3] is “inactive”.
Consider `Cc1nc2sccn2c(=O)c1CCN1CCC(=C(c2ccccc2)c2ccc(F)cc2)CC1`, for which the Potency result in assay [1], in assay [2] and in assay [3] was “inactive” in each case.
